# Only some compounds are listed: those with a hit (about 14% of all), similar ones and a draw of the others.
# HSD17B inh = inhibitors of human HSD17B10 dehydrogenase. Q99714. recombinant HSD17B10, NADH fluorescence kinetic. Potency, µM (doses to about 57.1 µM), for inactives: at the highest dose activity change, negative = inhibition, actives largely listed as inhibitors. hit rate 7.6% among 75,000;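 further: the protocol describes HADH2 (HSD17B10) and not the HSD17B4 of the title; potency means the concentration at half of the fitted maximal effect; on the % scale 0 is the no-effect control and ±100 the full control effect; nearly all actives have a fitted effect of over 70% in size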
#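 Activity followed as NADH fluorescence increase (ex 360, em 450 nm) every 30 seconds for 4 min, using final 90 uM beta-hydroxybutyryl CoA and 1 mM NAD+. Recombinant His-tagged enzyme, 20 nM, pH 9.0 Tris buffer, 15 min compound preincubation.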
# A350 fluor = A350 region autofluorescence; Compound autofluorescence, 340/450 nm, Alexa 350 dye-equivalents; hits give high values; max dye-equivalent concentration, M; hit rate 11% among 59,000; in the data active means max dye-equivalent concentration above about 10 nM; inconclusive means mostly about 1.1 nM to 9.6 nM
# 4MU fluor = compounds fluorescent in 4-MU spectral region; compound autofluorescence, 340/450 nm, 4-MU equivalents; hits give high values; max dye-equivalent concentration, M; hit rate 11% among 59,000; in the data active means max dye-equivalent concentration above about 10 nM; inconclusive means mostly about 1.1 nM to 9.6 nM
#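 Compounds in 100 mM Tris, pH 8.0, sat 15 min at room temperature before fluorescence was read at 340 nm excitation/450 nm emission; a per-plate six-point 4-MU standard curve converted signals to dye-equivalent concentration at each compound concentration.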
# HADH2 inhib = HADH2 (human) dehydrogenase inhibition | recombinant HADH2, NADH fluorescence, beta-hydroxybutyryl-CoA | AID 886 | Q99714 | hit rate 3.4% among 73,000 | Potency, µM (series often up to 57.1 µM), inactives show top-dose activity change, negative = inhibition, usual class: inhibitors; further: potency means the concentration at half of the fitted maximal effect; on the % scale 0 is the no-effect control and ±100 the full control effect; nearly all actives have a fitted effect of over 60% in size
# Target sequence (Q99714 whole entry, looked up, one chain of several): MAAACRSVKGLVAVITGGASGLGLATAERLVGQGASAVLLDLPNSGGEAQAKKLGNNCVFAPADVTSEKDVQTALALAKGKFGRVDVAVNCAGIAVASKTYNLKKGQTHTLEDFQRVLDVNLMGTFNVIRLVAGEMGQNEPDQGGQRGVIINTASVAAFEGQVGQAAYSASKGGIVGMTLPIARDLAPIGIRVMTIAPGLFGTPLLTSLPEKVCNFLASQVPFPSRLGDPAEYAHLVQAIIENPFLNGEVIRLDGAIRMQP
#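 Read-out: 360 nm excitation, 450 nm emission, kinetic over 4 min. Conditions: His-tagged human HADH2 20 nM, pH 9.0 Tris with Tween-20, 1 mM NAD+, 90 uM beta-hydroxybutyryl-CoA.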
# CRE-bla Fsk = modulators of forskolin-stimulated CRE signaling in CHO cells. hit rate 2.5% among 71,000. Potency, µM (series often up to 38.2 µM), for inactives: at the highest dose activity change, negative = inhibition, hits mostly activators. CHO CRE-bla reporter (cAMP response element driving beta-lactamase), forskolin EC10, beta-lactamase ratio; active means well fitted activation curve with a large enough effect in the signal ratio, with a control signal flat, not every such curve was filed as active; inconclusive means small, poorly fitted or top-dose-only effect, or effect the other way, or a change in a side signal; the % refers to the signal ratio; further: potency means the concentration at half of the fitted maximal effect; % of control where 0% means no effect
#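 Modulation of forskolin-driven signalling is measured in CHO cells carrying a CRE-controlled beta-lactamase reporter. Cells are stimulated with EC10 NKH 477 in the presence of titrated compound for 3 h at 37 °C, then loaded with CCF4 for 2 h at room temperature.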
# AID923 = qHTS Assay for Allosteric/Competitive Inhibitors of Caspase-1: Spectroscopic Profiling in AFC Spectral Region | compound fluorescence, AFC spectral region (405/520 nm) | Potency, µM (series often up to 57.5 µM), for inactives: at the top dose fluorescence increase, hits mostly activators | hit rate 1.1% among 75,000; further: potency means the concentration at half of the fitted maximal effect; 0% is about no effect
#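 Baseline compound fluorescence (AFC region, 405 nm ex/520 nm em) taken from the intercept of kinetic reads with 50 nM caspase-1 and 5 uM Ac-WEHD-AFC; normalized to an on-plate AFC standard curve; compounds titrated up to 57 uM.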
# * hit, by the source's call; i = inactive; ? = inconclusive; · = no result given; ! = not active in a repeat; [ ] = remark or other dose. Unless noted, the call rests on the fitted dose curve; in most records, active means well fitted curve in the direction sought with a large enough effect; inconclusive means small, poorly fitted or top-dose-only effect, or another doubt; inactive means no such curve, though single readings can be large; an effect the other way counts as inactive or inconclusive.
SMILES,HSD17B inh,A350 fluor,4MU fluor,HADH2 inhib,CRE-bla Fsk,AID923
CC(=O)Nc1cccc(NS(=O)(=O)Cc2ccc(Cl)cc2)c1,1.3%,i,i,0.4%,-9.5%,0.7%
CC(=O)Oc1cc(-c2coc3cc(OC(C)=O)c(OC(C)=O)c(OC(C)=O)c3c2=O)cc(OC(C)=O)c1OC(C)=O,?,·,·,·,·,-0.4%
c1ccc2[nH]c(CN3CCN(c4ncnc5c4oc4ccccc45)CC3)nc2c1,-7.1%,i,i,7.0%,?,-0.4%
COc1ccc(CNc2nc3c(c(C(F)(F)F)n2)CCCCC3)cc1,25.1µM*,i,i,-5.2%,?,0.9%
CCn1c(SCC(=O)Nc2cc(NC(C)=O)ccc2OC)nnc1-c1cccnc1,-0.5%,1.02e-08M*,?,5.5%,14.1%,0.5%
Clc1ccccc1-c1nccc(NCc2cccs2)n1,-14.4%,i,i,13.3%,?,4.4%
COCCNC(=O)c1ccccc1-c1ccccc1C(=O)O,-5.0%,i,i,5.3%,-4.7%,1.2%
CN(C)S(=O)(=O)c1ccc(C(=O)Nc2ccccn2)cc1,-2.1%,·,·,5.7%[11.4 µM],?,5.0%
Cc1ccc(-c2nnc3ccc(SCC(=O)NCc4ccco4)nn23)cc1,?,6.39e-08M*,6.2e-08M*,14.8%,-10.4%,0.3%
COc1ccccc1-c1cc(C(F)(F)F)nc(S(=O)(=O)CCCC(=O)N2CCOCC2)n1,185.3%,5.14e-08M*,6.21e-08M*,-25.0%,?,-1.1%
CC(=O)NCCNc1ncnc2ccc(-c3ccoc3)cc12,25.1µM*,6.59e-08M*,6.2e-08M*,?,-12.1%,8.5%
O=C(Nc1ccc2c(c1)oc1ccccc12)c1ccc2c(c1)OCO2,?,i,i,3.1%,2.0%,-2.4%
O=C(CSc1ccc2nnc(-c3ccncc3)n2n1)NCc1ccco1,3.2%,·,·,10.6%,-7.0%,-2.0%
Cc1ccc2cccnc2c1,5.0%,·,·,-1.2%,-4.6%,-1.2%
C=CCOn1c(=O)c(C)[n+]([O-])c2ccccc21,?,·,·,4.4%[11.4 µM],?,1.5%
CCOC(=O)OCC1OC(CCc2ccccc2)CCC1Oc1ccc(OC)cc1 (centres undefined),-2.2%[11.4 µM],·,·,3.2%[11.4 µM],·,-0.6%[11.5 µM]
FC(F)(F)c1ccc(N2CCOCC2)c(NC2=NCCCCC2)c1,12.1%,1.28e-08M*,1.04e-08M*,12.5%,?,0.2%
Cc1noc(C)c1-c1nc(Nc2ccc(F)cc2)c2ccccc2n1,i,?,?,12.6µM*,15.5%,2.0%
Cc1cnc(CNc2ncnc3ccc(-c4ccc(N(C)C)cc4)cc23)cn1,?,i,i,?,?,-0.4%
Clc1ccccc1CN1CCc2sccc2C1,4.9%,1.19e-06M*!,8.87e-07M*!,-6.8%,2.8%,-0.4%
COc1ccc(-c2cc(C(F)(F)F)nc(N3CCCCC3)n2)cc1OC,31.6µM*,4.16e-08M*,4.93e-08M*,-22.1%,?,-1.0%
COc1ccc(Oc2ncc3nc(-c4cccc(C#N)c4)c(=O)n(C)c3n2)cc1,-8.9%,i,i,-6.1%,2.5%,2.3%
Cc1onc(-c2ccccc2Cl)c1-c1nc(-c2ccccn2)no1,-9.3%,i,i,2.9%,12.6µM*,-2.7%
CN(C)C(=O)c1ccc(-c2nc(NCc3cccnc3)c3ccccc3n2)cc1,-22.0%,i,i,?,1.58µM*,-1.0%
CCOC(=O)[C@@H](O)Cc1cnc2ccccc2n1,-3.7%[11.4 µM],i,i,-5.4%[11.4 µM],9.5%[7.6 µM],1.4%[11.5 µM]
SMILES,HSD17B inh,A350 fluor,4MU fluor,HADH2 inhib,CRE-bla Fsk,AID923
COc1ccccc1-c1nnc(SCc2nc3ccccc3[nH]2)n1C,18.4%,i,i,8.6%,?,-2.3%
Cc1ccc2cc(CN(CCN3CCOCC3)C(=O)NCc3ccccc3)c(=O)[nH]c2c1C,?,?,i,-4.2%,-9.3%,1.2%
O=C(NCc1cccs1)O[C@H]1C[C@H]2CC[C@@H]1C2,-0.6%[11.4 µM],i,i,5.8%[11.4 µM],6.6%[7.6 µM],2.7%[11.5 µM]
CN1C[C@@H]2C(c3ccc(Cl)nc3)C3(c4ccccc4)CC2(C3)[C@H]1c1ccccc1 (some centres undefined),4.1%,·,·,·,·,0.2%
Fc1cccc(CSc2ncnc3c2oc2ccccc23)c1,1.6%,i,i,-11.1%,?,0.8%
COc1ccc(-c2oc3ncn4nc(COc5ccccc5)nc4c3c2-c2ccc(OC)cc2)cc1,·,1.27e-07M*,1.05e-07M*,·,·,·
COc1ccccc1-c1nc(C#N)c(N2CCc3ccccc3C2)o1,31.6µM*,4.92e-08M*,5.76e-08M*,-9.2%,?,0.8%
CCc1nc(N)c(C#N)c(-c2cccnc2)c1C,?,2.14e-07M*,1.59e-07M*,-5.4%,10µM*,1.4%
CC(C)Cc1nc2oc3c(N4CCN(CCO)CC4)ncnc3c2c2c1CCCC2,0.5%,i,i,?,2µM*,2.7%
CCCCOc1ccc(/C=c2\sc3ncnn3c2=O)cc1,-0.7%,?,1.69e-08M*,-1.1%,19.9%,-0.1%
CCCn1c(-c2ccc(F)cc2)nc2c(NCCCN(CC)CC)nc(C)nc21,25.1µM*,·,·,12.0%,5.5%,-0.3%
CCC(C)c1ccc(O)c(NC(=O)c2ncn[nH]2)c1 (centres undefined),-1.9%,i,i,-9.9%,-4.5%,-2.0%
COC(=O)c1ccc(CSc2nc3c(cnn3-c3ccc(Cl)cc3)c(=O)[nH]2)o1,-5.7%,i,i,-27.7%,?,0.9%
COc1cc2c(cc1NC(=O)c1ccc3c(c1)OCO3)oc1ccccc12,31.6µM*,3.82e-07M*,3.93e-07M*,31.6µM*,?,-2.3%
Cc1cnc(CNc2ncnc3ccc(-c4ccoc4)cc23)cn1,?,5.3e-08M*,5.05e-08M*,?,?,9.7%
O=c1ccsn1Cc1ccccc1,31.6µM*,1.27e-08M*,?,0.159µM*,?,1.3%
CC1CCc2c(sc(N)c2C(N)=O)C1 (centres undefined),-7.6%,·,·,15.8µM*,-2.5%,1.0%
O=C(CSc1ncnc2c1oc1ccccc12)Nc1ccc2c(c1)OCCO2,-13.9%,i,i,10.2%,?,0.4%
Cc1nc(N=Nc2ccc(C(=O)O)cc2)c(COP(=O)(O)O)c(C=O)c1O,?,?,1.01e-08M*,-14.9%,-1.9%,3.2%
COc1ccc(OC)c(S(=O)(=O)Nc2ccc(O)c(Sc3ncn[nH]3)c2)c1,?,i,i,5.01µM*,1.6%,1.1%

# Screening data as filed in PubChem.
